These results are taken from paper PMC7862700, “An all-to-all approach to the identification of sequence-specific readers for epigenetic DNA modifications on cytosine”.

Assay in all cases: DAPPL (digital affinity profiling via proximity ligation, sequencing); 10 mM Tris-HCl pH 7.5, 50 mM NaCl, 1 mM DTT, 4% glycerol, room temperature, 30 min; GST-TFs on glutathione beads, 16-mer random dsDNA library, 0.1% formaldehyde crosslink after washing; high values mean tight binding
The target in assay [1] is T1, FLI1 (Homo sapiens, UniProt Q01543 1-452).
T1 sequence: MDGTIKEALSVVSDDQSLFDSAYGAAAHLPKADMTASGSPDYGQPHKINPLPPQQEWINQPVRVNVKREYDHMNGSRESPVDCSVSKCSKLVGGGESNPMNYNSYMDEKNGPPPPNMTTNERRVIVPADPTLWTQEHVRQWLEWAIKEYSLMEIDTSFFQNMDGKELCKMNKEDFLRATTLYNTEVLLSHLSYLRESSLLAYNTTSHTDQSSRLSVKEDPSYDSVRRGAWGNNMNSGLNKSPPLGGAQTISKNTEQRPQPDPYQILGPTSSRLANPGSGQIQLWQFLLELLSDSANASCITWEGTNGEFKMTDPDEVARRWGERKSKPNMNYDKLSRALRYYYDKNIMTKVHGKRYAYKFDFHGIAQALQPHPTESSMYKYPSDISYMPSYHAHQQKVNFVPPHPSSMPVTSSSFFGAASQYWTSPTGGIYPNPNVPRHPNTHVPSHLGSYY
The following applies: protein: recombinant; tags: N-terminal GST; dsDNA, one strand shown. The essentials: (§1)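 Pools of DNA-barcoded human transcription factors, expressed in yeast as GST fusions on glutathione beads and combined with a tag-only sample, were incubated with 200 nmole of a 16-mer random double-stranded DNA library. Incubation took 30 min at room temperature in Tris/NaCl/DTT/glycerol buffer and was followed by washing, 0.1% formaldehyde crosslinking, proximity ligation (BsaI/T4 ligase, 1 h, 37 °C), PCR amplification and sequencing on an Illumina NextSeq500. Binding signal is the ratio of a hexamer's read frequency for a factor to its frequency for the tag-only sample.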

In assay [2] the target is T2, ELK1 (Homo sapiens, UniProt P19419 1-428).
T2 sequence: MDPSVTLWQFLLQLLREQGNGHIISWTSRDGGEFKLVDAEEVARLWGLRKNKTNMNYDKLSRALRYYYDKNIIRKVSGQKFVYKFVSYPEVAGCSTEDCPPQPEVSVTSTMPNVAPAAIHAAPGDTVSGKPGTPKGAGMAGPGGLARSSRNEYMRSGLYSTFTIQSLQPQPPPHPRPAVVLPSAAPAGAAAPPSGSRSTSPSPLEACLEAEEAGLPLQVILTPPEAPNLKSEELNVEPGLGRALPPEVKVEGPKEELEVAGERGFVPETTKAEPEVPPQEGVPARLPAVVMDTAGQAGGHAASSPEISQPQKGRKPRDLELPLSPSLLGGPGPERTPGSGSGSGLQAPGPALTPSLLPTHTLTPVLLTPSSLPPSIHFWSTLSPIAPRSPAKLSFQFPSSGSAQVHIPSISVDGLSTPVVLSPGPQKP
The note with it: protein: recombinant; tags: N-terminal GST; dsDNA, one strand shown. The essentials: as §1

The target of assay [3] is T3, GABPA (Homo sapiens, UniProt Q06546 1-454).
T3 sequence: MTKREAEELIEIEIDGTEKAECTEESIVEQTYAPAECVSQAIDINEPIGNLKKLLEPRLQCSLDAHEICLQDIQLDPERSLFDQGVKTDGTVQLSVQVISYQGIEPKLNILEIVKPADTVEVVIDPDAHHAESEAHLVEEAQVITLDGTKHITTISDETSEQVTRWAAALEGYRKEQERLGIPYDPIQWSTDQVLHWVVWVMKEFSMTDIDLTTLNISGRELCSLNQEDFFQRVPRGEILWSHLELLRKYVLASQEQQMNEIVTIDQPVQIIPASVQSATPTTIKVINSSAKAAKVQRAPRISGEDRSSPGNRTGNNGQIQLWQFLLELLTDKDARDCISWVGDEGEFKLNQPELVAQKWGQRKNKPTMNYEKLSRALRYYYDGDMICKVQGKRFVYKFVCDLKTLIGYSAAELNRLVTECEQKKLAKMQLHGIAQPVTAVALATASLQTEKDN
The following applies: protein: recombinant; tags: N-terminal GST; dsDNA, one strand shown. In outline:
as §1

Assay [4] addresses T4, ERG (Homo sapiens, UniProt P11308 1-479).
T4 sequence: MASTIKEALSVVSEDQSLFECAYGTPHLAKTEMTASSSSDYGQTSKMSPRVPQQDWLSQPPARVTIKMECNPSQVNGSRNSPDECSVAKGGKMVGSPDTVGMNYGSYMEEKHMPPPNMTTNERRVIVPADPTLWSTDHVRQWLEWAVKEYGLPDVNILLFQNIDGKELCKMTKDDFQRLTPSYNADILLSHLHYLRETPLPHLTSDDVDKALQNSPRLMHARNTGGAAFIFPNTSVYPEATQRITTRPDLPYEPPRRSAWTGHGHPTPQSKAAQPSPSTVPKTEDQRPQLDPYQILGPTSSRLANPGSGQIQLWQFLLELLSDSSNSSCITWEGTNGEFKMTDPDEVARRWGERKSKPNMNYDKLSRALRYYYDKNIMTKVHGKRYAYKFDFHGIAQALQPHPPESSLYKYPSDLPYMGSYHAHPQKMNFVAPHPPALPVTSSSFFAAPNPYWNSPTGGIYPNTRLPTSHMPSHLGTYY
The following applies: protein: recombinant; tags: N-terminal GST; dsDNA, one strand shown. The essentials:
as §1

Assay [5] has as its target ELF1 (Homo sapiens, UniProt P32519 1-619). The note with it: protein: recombinant; tags: N-terminal GST; dsDNA, one strand shown. In outline:
as §1

Assay [6] addresses T5, EHF (Homo sapiens, UniProt Q9NZC4 1-300).
T5 sequence: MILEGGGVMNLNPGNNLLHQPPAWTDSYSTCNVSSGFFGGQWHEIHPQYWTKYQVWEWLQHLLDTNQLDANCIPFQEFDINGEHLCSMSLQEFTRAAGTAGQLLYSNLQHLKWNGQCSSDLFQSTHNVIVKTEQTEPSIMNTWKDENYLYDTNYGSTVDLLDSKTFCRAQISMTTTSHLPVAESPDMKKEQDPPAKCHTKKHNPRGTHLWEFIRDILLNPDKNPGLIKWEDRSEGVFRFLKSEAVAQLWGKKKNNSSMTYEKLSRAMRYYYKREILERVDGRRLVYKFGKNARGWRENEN
The following applies: protein: recombinant; tags: N-terminal GST; dsDNA, one strand shown. The essentials:
as §1

Assay [7] concerns the target SPI1 (Homo sapiens, UniProt P17947 1-270). The following applies: protein: recombinant; tags: N-terminal GST; dsDNA, one strand shown. In outline:
as §1

The target in assay [8] is SPIB (Homo sapiens, UniProt Q01892 1-262). The note with it: protein: recombinant; tags: N-terminal GST; dsDNA, one strand shown. The essentials: as §1
SPIB, sequence (Q01892 whole entry): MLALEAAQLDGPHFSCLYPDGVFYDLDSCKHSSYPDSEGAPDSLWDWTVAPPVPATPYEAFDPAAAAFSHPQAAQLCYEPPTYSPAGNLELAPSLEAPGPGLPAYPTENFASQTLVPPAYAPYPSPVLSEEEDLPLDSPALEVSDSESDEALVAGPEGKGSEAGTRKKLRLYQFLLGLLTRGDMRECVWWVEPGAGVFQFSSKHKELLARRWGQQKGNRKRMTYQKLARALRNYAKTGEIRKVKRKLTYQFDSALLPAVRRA
Assay [9] deals with T6, ELK3 (Homo sapiens, UniProt P41970 1-407).
T6 sequence: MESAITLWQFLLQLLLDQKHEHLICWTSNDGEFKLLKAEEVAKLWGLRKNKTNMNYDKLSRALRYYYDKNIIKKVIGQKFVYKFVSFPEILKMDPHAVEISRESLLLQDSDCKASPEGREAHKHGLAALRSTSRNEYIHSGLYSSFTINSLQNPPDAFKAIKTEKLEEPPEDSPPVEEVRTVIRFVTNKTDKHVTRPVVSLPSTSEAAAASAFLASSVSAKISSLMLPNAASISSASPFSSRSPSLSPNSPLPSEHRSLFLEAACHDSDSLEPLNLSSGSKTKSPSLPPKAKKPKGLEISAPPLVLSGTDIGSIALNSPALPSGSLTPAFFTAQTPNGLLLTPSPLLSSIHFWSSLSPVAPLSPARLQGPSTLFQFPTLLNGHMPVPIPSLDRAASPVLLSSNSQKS
The following applies: protein: recombinant; tags: N-terminal GST; dsDNA, one strand shown. In outline:
as §1

The target in assay [10] is T7, FEV (Homo sapiens, UniProt Q99581 1-238).
T7 sequence: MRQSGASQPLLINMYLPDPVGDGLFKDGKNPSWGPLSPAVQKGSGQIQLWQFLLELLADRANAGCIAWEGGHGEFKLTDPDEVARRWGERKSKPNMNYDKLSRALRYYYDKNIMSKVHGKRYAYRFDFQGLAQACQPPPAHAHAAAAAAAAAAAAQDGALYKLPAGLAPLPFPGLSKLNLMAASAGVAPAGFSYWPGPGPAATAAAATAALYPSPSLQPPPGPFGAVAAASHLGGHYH
The note with it: protein: recombinant; tags: N-terminal GST; dsDNA, one strand shown. In outline: as §1

Assay [11] deals with ETV5 (Homo sapiens, UniProt P41161 1-510). The following applies: protein: recombinant; tags: N-terminal GST; dsDNA, one strand shown. In outline:
as §1

Assay [12] concerns the target HSF1 (Homo sapiens, UniProt Q00613 1-529). The note with it: protein: recombinant; tags: N-terminal GST; chain copies: 3; dsDNA, one strand shown. The essentials:
as §1

The target in assay [13] is T8, SPIC (Homo sapiens, UniProt Q8N5J4 1-248).
T8 sequence: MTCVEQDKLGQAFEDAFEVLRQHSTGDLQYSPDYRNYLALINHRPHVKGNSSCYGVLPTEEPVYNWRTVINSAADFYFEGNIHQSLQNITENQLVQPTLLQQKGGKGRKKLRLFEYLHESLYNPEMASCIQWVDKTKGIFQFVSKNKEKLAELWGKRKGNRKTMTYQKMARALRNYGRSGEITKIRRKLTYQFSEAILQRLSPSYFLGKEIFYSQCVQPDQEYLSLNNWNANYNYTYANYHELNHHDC
The note with it: protein: recombinant; tags: N-terminal GST; dsDNA, one strand shown. In outline:
as §1

The target of assay [14] is ELF4 (Homo sapiens, UniProt Q99607 1-663). The note with it: protein: recombinant; tags: N-terminal GST; dsDNA, one strand shown. The essentials: as §1
ELF4, sequence (Q99607 whole entry): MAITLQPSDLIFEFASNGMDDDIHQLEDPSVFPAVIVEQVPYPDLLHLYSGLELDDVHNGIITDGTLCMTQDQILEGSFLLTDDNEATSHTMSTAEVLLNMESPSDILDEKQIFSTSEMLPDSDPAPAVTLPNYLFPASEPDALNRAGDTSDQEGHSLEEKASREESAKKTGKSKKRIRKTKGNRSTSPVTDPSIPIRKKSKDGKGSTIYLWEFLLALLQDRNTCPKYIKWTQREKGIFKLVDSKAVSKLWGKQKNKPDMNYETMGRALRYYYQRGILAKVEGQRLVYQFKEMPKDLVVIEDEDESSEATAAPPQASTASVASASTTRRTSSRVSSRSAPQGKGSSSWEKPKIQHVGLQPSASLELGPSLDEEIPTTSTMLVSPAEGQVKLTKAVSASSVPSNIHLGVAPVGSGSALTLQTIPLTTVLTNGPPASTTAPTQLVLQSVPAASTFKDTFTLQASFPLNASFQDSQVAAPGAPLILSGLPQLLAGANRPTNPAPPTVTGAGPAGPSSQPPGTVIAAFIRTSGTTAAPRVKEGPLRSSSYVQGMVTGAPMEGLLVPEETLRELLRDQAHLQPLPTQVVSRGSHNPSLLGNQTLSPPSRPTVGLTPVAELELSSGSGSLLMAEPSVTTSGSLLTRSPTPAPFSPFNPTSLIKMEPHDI
The target in assay [15] is T9, ELK4 (Homo sapiens, UniProt P28324-2 1-405).
T9 sequence: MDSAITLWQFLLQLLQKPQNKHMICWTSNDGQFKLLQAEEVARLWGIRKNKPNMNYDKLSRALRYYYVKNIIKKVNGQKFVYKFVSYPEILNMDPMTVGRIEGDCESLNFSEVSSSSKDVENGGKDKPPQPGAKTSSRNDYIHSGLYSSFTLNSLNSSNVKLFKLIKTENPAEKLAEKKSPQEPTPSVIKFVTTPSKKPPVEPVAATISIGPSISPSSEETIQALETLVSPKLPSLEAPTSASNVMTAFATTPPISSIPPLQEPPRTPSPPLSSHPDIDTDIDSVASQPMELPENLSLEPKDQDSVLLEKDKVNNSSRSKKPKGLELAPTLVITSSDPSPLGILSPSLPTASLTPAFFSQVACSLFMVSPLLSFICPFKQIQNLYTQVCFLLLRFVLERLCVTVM
The following applies: protein: recombinant; tags: N-terminal GST; dsDNA, one strand shown. In outline:
as §1

For assay [16], the target named is T10, ETV2 (Homo sapiens, UniProt O00321 1-342).
T10 sequence: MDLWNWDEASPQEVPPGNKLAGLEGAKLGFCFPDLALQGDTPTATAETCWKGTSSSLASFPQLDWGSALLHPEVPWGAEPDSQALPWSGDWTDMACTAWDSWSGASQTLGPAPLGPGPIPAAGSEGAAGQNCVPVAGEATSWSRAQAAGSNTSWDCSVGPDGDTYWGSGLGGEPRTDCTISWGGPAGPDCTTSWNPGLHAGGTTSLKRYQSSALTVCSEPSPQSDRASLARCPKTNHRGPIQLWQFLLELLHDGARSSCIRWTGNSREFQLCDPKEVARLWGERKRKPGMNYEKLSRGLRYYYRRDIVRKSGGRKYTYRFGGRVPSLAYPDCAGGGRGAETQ
The following applies: protein: recombinant; tags: N-terminal GST; dsDNA, one strand shown. The essentials:
as §1

Assay [17] concerns the target T11, ELF3 (Homo sapiens, UniProt P78545 1-371).
T11 sequence: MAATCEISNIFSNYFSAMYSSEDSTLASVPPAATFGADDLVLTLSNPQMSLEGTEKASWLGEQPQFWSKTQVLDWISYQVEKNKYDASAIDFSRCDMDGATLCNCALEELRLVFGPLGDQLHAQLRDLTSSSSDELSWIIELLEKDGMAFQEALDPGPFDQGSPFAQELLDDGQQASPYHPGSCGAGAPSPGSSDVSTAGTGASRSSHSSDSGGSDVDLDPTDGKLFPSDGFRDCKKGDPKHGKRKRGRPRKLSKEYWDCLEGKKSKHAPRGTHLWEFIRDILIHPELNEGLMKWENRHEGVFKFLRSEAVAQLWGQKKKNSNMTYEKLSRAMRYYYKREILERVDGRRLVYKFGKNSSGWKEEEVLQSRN
The following applies: protein: recombinant; tags: N-terminal GST; dsDNA, one strand shown. The essentials:
as §1

In assay [18] the target is ETV1 (Homo sapiens, UniProt P50549 1-477). The note with it: protein: recombinant; tags: N-terminal GST; dsDNA, one strand shown. In outline: as §1
ETV1, sequence (P50549 whole entry): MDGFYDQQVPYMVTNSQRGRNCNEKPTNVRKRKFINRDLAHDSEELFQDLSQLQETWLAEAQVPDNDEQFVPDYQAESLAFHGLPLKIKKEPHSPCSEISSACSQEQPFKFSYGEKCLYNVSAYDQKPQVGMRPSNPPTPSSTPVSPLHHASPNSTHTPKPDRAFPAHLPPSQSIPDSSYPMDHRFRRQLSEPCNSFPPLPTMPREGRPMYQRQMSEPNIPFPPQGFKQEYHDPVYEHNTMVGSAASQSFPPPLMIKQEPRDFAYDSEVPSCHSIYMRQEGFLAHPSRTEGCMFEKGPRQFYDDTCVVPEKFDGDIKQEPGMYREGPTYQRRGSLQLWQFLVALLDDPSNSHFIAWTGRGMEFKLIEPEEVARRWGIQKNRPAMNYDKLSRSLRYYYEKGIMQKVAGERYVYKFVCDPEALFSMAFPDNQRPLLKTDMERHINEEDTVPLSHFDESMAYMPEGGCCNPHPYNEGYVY

HSF1, sequence (Q00613 whole entry): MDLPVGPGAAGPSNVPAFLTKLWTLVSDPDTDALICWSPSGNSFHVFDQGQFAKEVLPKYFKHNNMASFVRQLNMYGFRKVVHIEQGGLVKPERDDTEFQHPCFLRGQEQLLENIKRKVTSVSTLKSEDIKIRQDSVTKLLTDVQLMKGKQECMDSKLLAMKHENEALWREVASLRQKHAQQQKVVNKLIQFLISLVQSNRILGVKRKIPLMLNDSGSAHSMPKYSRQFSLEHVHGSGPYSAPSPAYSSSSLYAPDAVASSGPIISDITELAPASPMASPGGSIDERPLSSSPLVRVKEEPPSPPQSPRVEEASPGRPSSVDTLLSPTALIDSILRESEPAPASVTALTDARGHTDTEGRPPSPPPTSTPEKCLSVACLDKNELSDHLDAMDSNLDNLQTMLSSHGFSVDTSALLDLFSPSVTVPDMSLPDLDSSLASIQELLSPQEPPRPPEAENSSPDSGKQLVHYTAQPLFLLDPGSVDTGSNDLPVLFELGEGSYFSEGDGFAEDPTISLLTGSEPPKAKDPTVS
ETV5, sequence (P41161 whole entry): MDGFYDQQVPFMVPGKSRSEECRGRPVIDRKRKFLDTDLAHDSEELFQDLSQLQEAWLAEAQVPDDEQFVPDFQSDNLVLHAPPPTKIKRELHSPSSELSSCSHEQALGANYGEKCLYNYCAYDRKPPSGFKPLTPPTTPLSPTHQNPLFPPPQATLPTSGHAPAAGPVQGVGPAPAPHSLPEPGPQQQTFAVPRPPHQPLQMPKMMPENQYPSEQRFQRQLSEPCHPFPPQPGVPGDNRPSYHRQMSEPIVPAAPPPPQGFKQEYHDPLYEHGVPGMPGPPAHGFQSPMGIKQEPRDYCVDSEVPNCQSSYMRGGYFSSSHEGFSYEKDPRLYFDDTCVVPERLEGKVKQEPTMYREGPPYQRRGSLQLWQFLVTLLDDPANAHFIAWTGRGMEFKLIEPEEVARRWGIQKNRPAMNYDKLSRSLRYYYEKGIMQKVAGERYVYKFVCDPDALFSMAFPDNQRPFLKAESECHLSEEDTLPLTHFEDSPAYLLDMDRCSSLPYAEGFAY
ELF1, sequence (P32519 whole entry): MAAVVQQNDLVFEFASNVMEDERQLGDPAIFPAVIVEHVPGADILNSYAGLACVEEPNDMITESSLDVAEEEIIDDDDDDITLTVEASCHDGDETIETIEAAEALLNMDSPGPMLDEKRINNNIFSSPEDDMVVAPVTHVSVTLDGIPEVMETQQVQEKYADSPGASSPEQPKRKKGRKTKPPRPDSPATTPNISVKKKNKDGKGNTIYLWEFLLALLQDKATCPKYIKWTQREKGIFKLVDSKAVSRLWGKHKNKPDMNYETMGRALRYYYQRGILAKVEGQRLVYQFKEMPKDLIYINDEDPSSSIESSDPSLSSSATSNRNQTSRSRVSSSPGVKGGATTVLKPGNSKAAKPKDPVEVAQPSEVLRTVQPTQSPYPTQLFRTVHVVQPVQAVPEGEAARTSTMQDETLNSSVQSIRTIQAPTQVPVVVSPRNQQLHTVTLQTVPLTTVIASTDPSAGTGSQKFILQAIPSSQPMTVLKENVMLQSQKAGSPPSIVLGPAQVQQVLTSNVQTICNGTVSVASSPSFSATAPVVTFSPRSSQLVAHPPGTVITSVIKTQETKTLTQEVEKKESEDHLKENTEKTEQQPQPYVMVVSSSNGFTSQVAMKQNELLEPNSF

For CCGGAA, the binding signal in [1] was 5.18 fold enrichment (6-mer frequency, TF over GST control); in assay [2], 6.13 fold enrichment (6-mer frequency, TF over GST control); in assay [3], 4.9 fold enrichment (6-mer frequency, TF over GST control); in assay [4] it was 6.79 fold enrichment (6-mer frequency, TF over GST control); in assay [5], 5.12 fold enrichment (6-mer frequency, TF over GST control); in assay [6], 5.9 fold enrichment (6-mer frequency, TF over GST control). Moreover, the binding signal was 5.33 fold enrichment (6-mer frequency, TF over GST control) in assay [7]; 5.79 fold enrichment (6-mer frequency, TF over GST control) in assay [8]; 6.42 fold enrichment (6-mer frequency, TF over GST control) in assay [9]; 8.09 fold enrichment (6-mer frequency, TF over GST control) in assay [10]; 6.13 fold enrichment (6-mer frequency, TF over GST control) in assay [11]; 1.68 fold enrichment (6-mer frequency, TF over GST control) in assay [12]. The binding signal was 4.87 fold enrichment (6-mer frequency, TF over GST control) in assay [13]; 4.92 fold enrichment (6-mer frequency, TF over GST control) in [14]; 3.97 fold enrichment (6-mer frequency, TF over GST control) in [15]; 5.1 fold enrichment (6-mer frequency, TF over GST control) in assay [16]; 5.42 fold enrichment (6-mer frequency, TF over GST control) in assay [17]; 6.04 fold enrichment (6-mer frequency, TF over GST control) in [18].
